Source: article PMC7862700, “An all-to-all approach to the identification of sequence-specific readers for epigenetic DNA modifications on cytosine”

Key:
Experiment in all cases: DAPPL (digital affinity profiling via proximity ligation, sequencing); 10 mM Tris-HCl pH 7.5, 50 mM NaCl, 1 mM DTT, 4% glycerol, room temperature, 30 min; GST-TFs on glutathione beads, 16-mer random dsDNA library, 0.1% formaldehyde crosslink after washing; high values mean tight binding
[1] = biological target: T1, FLI1 (Homo sapiens, UniProt Q01543 1-452); conditions: protein: recombinant; tags: N-terminal GST; dsDNA, one strand shown
T1 sequence: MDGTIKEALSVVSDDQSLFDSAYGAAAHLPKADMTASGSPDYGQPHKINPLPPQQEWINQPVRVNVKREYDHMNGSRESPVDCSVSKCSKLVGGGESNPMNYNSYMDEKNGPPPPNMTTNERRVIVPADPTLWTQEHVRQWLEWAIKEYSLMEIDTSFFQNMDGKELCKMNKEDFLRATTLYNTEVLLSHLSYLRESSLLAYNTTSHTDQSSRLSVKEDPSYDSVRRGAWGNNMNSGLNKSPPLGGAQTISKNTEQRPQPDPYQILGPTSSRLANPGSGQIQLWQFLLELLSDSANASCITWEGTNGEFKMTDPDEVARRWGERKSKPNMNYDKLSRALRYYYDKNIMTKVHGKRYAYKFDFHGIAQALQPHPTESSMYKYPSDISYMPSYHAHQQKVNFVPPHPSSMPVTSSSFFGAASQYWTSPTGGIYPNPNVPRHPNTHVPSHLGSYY
Procedure, shortened: (§1)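 Each value of binding signal is a hexamer's read frequency for a factor divided by the same hexamer's frequency in the tag-only sample. Barcoded, bead-captured GST fusions of human transcription factors made in yeast were pooled with that sample and incubated with 200 nmole of a random double-stranded 16-mer DNA library in Tris/NaCl/DTT/glycerol buffer at room temperature for 30 min. Washing, 0.1% formaldehyde crosslinking, proximity ligation, PCR and Illumina NextSeq500 sequencing followed.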

[2] = biological target: T2, ELK1 (Homo sapiens, UniProt P19419 1-428); conditions: protein: recombinant; tags: N-terminal GST; dsDNA, one strand shown
T2 sequence: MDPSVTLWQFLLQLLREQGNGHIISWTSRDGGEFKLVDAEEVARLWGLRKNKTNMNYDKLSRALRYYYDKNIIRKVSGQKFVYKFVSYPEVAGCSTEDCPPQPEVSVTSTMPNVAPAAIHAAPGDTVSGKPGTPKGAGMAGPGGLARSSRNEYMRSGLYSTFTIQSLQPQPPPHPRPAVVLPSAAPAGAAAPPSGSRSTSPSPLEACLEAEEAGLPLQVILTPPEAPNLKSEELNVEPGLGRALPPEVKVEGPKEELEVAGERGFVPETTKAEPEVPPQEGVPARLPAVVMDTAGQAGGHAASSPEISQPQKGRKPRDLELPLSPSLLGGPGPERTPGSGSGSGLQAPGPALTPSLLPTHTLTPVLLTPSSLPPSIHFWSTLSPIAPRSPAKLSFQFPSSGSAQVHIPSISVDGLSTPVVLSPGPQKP
Procedure, shortened: as §1

[3] = biological target: T3, GABPA (Homo sapiens, UniProt Q06546 1-454); conditions: protein: recombinant; tags: N-terminal GST; dsDNA, one strand shown
T3 sequence: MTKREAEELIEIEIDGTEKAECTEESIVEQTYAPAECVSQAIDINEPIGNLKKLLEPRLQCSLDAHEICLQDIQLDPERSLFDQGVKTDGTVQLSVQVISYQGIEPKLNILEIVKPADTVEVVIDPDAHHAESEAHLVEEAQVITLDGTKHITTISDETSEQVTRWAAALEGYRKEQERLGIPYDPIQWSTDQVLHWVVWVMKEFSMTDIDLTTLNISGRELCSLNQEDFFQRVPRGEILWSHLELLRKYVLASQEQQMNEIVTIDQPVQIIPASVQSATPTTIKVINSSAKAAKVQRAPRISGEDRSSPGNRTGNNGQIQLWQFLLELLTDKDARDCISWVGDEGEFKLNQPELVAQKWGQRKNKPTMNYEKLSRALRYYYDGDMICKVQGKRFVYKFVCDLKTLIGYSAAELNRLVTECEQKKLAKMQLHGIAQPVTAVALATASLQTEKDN
Procedure, shortened: as §1

[4] = biological target: T4, ERG (Homo sapiens, UniProt P11308 1-479); conditions: protein: recombinant; tags: N-terminal GST; dsDNA, one strand shown
T4 sequence: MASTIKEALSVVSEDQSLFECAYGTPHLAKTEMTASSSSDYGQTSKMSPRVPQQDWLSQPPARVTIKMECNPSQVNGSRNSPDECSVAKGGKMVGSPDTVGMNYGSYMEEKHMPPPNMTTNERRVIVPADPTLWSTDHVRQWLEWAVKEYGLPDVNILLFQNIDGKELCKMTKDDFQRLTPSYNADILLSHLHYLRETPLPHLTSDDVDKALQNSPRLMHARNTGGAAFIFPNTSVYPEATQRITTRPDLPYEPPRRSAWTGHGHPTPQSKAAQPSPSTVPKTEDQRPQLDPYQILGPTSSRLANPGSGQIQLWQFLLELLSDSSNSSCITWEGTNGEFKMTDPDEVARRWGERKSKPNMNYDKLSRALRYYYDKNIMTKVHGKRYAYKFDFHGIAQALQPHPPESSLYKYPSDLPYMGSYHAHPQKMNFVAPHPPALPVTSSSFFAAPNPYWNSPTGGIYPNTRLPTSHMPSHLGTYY
Procedure, shortened: as §1

[5] = biological target: ELF1 (Homo sapiens, UniProt P32519 1-619); conditions: protein: recombinant; tags: N-terminal GST; dsDNA, one strand shown
Chain of ELF1 (P32519 whole entry): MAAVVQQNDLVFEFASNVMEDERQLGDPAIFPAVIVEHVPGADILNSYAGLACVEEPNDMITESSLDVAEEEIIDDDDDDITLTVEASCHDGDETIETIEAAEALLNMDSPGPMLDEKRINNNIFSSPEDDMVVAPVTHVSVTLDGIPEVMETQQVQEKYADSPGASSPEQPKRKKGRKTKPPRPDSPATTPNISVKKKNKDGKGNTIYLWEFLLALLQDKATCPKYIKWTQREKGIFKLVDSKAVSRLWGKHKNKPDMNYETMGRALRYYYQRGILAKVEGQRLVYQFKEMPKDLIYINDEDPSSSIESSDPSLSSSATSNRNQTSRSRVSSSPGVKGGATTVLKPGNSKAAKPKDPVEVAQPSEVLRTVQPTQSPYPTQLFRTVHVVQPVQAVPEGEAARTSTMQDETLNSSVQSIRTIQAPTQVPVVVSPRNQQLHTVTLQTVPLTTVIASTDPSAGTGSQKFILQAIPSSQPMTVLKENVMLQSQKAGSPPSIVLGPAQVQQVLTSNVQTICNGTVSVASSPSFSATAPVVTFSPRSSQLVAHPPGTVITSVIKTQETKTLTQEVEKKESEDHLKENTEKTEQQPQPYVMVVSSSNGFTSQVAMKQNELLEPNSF
Procedure, shortened: as §1

[6] = biological target: T5, EHF (Homo sapiens, UniProt Q9NZC4 1-300); conditions: protein: recombinant; tags: N-terminal GST; dsDNA, one strand shown
T5 sequence: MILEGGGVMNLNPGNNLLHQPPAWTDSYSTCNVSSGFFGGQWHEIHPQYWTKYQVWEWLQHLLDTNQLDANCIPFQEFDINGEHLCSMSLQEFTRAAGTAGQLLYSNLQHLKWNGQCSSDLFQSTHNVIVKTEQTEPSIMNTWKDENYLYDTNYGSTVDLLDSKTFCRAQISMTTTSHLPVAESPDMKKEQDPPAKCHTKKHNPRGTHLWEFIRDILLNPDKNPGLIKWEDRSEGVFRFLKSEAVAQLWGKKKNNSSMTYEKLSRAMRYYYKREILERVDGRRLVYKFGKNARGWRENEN
Procedure, shortened: as §1

[7] = biological target: SPI1 (Homo sapiens, UniProt P17947 1-270); conditions: protein: recombinant; tags: N-terminal GST; dsDNA, one strand shown
Procedure, shortened: as §1

[8] = biological target: SPIB (Homo sapiens, UniProt Q01892 1-262); conditions: protein: recombinant; tags: N-terminal GST; dsDNA, one strand shown
Chain of SPIB (Q01892 whole entry): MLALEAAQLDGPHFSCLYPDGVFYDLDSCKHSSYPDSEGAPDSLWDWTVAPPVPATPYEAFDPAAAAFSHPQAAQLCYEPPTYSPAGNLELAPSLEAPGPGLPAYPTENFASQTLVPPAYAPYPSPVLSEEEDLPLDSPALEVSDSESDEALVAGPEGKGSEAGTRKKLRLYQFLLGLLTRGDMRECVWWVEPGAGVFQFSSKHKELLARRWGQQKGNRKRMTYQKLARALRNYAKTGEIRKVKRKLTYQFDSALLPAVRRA
Procedure, shortened: as §1

[9] = biological target: T6, ELK3 (Homo sapiens, UniProt P41970 1-407); conditions: protein: recombinant; tags: N-terminal GST; dsDNA, one strand shown
T6 sequence: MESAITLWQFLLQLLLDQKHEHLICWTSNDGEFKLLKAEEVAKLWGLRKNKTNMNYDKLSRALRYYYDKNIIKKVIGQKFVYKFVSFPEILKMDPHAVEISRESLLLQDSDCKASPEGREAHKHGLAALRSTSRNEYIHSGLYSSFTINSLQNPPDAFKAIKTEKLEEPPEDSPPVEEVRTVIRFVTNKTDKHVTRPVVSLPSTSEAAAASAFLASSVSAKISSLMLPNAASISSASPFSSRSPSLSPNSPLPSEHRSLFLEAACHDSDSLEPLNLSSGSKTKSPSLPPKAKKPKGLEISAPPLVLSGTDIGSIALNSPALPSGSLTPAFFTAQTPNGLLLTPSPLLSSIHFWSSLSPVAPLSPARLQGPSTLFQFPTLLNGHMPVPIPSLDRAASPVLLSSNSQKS
Procedure, shortened: as §1

[10] = biological target: T7, FEV (Homo sapiens, UniProt Q99581 1-238); conditions: protein: recombinant; tags: N-terminal GST; dsDNA, one strand shown
T7 sequence: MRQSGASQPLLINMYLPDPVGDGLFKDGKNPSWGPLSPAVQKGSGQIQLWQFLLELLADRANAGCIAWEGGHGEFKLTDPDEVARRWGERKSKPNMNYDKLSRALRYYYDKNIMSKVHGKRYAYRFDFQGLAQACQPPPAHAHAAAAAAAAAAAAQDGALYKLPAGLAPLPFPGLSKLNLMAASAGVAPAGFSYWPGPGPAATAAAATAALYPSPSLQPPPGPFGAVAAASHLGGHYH
Procedure, shortened: as §1

[11] = biological target: ETV5 (Homo sapiens, UniProt P41161 1-510); conditions: protein: recombinant; tags: N-terminal GST; dsDNA, one strand shown
Chain of ETV5 (P41161 whole entry): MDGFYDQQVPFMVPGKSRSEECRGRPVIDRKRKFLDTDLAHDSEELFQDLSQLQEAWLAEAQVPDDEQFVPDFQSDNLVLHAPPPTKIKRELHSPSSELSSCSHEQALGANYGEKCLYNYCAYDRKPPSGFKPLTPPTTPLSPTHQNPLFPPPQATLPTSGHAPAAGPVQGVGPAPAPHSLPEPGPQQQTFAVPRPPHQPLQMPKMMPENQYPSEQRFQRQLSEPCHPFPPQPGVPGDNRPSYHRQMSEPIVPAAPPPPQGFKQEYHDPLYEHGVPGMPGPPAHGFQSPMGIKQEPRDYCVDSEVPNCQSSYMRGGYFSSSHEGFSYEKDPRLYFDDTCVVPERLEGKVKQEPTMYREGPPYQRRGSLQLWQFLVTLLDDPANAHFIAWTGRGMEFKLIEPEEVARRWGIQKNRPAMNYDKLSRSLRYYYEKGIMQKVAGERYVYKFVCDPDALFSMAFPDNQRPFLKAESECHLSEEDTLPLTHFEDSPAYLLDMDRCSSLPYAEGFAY
Procedure, shortened: as §1

[12] = biological target: HSF1 (Homo sapiens, UniProt Q00613 1-529); conditions: protein: recombinant; tags: N-terminal GST; chain copies: 3; dsDNA, one strand shown
Chain of HSF1 (Q00613 whole entry): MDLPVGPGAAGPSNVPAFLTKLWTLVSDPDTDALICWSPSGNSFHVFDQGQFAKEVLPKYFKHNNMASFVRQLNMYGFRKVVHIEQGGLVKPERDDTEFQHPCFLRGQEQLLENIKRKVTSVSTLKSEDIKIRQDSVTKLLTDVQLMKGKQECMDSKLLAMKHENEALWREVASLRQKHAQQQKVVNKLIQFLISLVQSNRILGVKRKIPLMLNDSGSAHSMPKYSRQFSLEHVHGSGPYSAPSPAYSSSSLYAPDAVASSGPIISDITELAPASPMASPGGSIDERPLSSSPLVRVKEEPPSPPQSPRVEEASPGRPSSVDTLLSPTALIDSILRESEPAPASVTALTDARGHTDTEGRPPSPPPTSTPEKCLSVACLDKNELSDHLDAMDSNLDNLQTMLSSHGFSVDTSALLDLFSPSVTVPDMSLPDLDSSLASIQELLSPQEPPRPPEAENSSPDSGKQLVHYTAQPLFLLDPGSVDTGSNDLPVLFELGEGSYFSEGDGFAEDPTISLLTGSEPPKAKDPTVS
Procedure, shortened: as §1

[13] = biological target: T8, SPIC (Homo sapiens, UniProt Q8N5J4 1-248); conditions: protein: recombinant; tags: N-terminal GST; dsDNA, one strand shown
T8 sequence: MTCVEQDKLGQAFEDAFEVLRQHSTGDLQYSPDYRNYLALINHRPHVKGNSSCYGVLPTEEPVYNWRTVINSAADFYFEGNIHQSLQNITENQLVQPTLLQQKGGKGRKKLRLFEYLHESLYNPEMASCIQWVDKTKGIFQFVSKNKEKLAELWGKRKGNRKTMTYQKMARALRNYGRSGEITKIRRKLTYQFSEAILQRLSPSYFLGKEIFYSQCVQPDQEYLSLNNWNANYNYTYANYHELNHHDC
Procedure, shortened: as §1

[14] = biological target: ELF4 (Homo sapiens, UniProt Q99607 1-663); conditions: protein: recombinant; tags: N-terminal GST; dsDNA, one strand shown
Chain of ELF4 (Q99607 whole entry): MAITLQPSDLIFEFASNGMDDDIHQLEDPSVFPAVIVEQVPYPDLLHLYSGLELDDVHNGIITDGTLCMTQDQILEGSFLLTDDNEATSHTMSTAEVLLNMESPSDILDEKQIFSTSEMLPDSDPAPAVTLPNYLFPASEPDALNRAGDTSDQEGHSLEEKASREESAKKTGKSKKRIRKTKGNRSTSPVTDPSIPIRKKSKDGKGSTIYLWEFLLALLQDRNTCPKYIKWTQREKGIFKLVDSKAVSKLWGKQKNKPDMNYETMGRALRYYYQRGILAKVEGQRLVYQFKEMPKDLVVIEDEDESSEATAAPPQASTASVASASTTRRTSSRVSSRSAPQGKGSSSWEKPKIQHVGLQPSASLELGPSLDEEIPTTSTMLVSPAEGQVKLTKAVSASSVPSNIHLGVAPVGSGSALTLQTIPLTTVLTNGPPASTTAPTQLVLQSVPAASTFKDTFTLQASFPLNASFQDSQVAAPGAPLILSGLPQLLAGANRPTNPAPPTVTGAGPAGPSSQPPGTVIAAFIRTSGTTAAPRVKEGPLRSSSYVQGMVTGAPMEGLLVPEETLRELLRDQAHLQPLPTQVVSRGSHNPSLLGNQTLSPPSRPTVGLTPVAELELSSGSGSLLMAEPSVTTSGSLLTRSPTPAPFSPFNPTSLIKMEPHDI
Procedure, shortened: as §1

[15] = biological target: T9, ELK4 (Homo sapiens, UniProt P28324-2 1-405); conditions: protein: recombinant; tags: N-terminal GST; dsDNA, one strand shown
T9 sequence: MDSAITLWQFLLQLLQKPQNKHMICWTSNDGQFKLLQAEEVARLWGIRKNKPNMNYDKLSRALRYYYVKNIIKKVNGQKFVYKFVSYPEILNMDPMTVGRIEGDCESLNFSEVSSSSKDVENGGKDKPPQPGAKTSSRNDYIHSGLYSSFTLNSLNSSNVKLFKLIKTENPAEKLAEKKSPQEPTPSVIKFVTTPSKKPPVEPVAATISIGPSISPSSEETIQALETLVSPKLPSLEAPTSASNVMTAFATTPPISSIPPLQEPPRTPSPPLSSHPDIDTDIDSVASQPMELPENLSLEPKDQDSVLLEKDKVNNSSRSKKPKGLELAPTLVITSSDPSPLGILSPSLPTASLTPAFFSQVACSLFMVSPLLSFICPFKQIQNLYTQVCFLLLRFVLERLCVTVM
Procedure, shortened: as §1

[16] = biological target: T10, ETV2 (Homo sapiens, UniProt O00321 1-342); conditions: protein: recombinant; tags: N-terminal GST; dsDNA, one strand shown
T10 sequence: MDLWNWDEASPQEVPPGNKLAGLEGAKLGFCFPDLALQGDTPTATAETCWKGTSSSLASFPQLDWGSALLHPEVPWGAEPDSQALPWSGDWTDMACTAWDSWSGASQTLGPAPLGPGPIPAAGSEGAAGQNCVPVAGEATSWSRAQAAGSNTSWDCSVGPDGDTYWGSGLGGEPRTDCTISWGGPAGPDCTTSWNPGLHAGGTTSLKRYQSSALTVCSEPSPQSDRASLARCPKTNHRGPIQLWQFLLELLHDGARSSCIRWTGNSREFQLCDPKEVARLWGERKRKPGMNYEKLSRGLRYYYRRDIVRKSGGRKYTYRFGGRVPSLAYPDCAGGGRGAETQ
Procedure, shortened: as §1

[17] = biological target: T11, ELF3 (Homo sapiens, UniProt P78545 1-371); conditions: protein: recombinant; tags: N-terminal GST; dsDNA, one strand shown
T11 sequence: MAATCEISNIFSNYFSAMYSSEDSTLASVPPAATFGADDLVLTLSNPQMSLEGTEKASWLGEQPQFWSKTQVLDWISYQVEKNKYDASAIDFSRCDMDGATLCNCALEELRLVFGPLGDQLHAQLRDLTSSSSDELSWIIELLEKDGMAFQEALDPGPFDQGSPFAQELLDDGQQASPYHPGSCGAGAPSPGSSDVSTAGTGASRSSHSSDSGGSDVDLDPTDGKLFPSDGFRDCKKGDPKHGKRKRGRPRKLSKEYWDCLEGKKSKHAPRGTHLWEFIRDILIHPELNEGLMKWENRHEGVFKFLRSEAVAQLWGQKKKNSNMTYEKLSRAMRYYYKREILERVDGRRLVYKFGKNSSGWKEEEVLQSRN
Procedure, shortened: as §1

[18] = biological target: ETV1 (Homo sapiens, UniProt P50549 1-477); conditions: protein: recombinant; tags: N-terminal GST; dsDNA, one strand shown
Chain of ETV1 (P50549 whole entry): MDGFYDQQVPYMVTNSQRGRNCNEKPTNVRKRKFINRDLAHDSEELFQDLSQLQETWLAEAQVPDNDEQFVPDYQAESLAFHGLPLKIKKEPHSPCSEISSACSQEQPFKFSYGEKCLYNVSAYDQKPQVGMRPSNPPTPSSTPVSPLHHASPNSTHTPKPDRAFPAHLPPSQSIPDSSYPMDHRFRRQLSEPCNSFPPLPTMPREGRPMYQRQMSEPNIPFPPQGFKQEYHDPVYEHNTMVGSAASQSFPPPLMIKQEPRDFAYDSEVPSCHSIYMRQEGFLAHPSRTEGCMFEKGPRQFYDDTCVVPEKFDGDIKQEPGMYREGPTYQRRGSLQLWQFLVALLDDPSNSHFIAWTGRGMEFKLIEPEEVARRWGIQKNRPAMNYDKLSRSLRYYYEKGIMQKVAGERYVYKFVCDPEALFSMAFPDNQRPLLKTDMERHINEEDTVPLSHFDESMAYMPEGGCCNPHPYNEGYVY
Procedure, shortened: as §1

For CAATTG, the binding signal [1] was 1.32 fold enrichment (6-mer frequency, TF over GST control), the binding signal [2] was 1.19 fold enrichment (6-mer frequency, TF over GST control) and the binding signal [3] was 1.26 fold enrichment (6-mer frequency, TF over GST control). For the same sequence, the binding signal [4] was 1.14 fold enrichment (6-mer frequency, TF over GST control), the binding signal [5] was 1.28 fold enrichment (6-mer frequency, TF over GST control) and the binding signal [6] was 1.27 fold enrichment (6-mer frequency, TF over GST control). For the same sequence, the binding signal [7] was 1.25 fold enrichment (6-mer frequency, TF over GST control), the binding signal [8] was 1.16 fold enrichment (6-mer frequency, TF over GST control) and the binding signal [9] was 1.23 fold enrichment (6-mer frequency, TF over GST control). For the same sequence, the binding signal [10] was 1.18 fold enrichment (6-mer frequency, TF over GST control), the binding signal [11] was 1.2 fold enrichment (6-mer frequency, TF over GST control) and the binding signal [12] was 1.04 fold enrichment (6-mer frequency, TF over GST control). The binding signal [13] was 1.28 fold enrichment (6-mer frequency, TF over GST control), the binding signal [14] was 1.27 fold enrichment (6-mer frequency, TF over GST control) and the binding signal [15] was 1.04 fold enrichment (6-mer frequency, TF over GST control). For the same sequence, the binding signal [16] was 1.16 fold enrichment (6-mer frequency, TF over GST control), the binding signal [17] was 1.32 fold enrichment (6-mer frequency, TF over GST control) and the binding signal [18] was 1.17 fold enrichment (6-mer frequency, TF over GST control).
